Anthrax LT inh = blocks cellular internalization of anthrax lethal toxin. Cells, anthrax lethal toxin internalization, FRET ratio (460/530). Potency, µM (titrated, usually from 40 µM), most hits filed as inhibitors. 70,000 tested, 0.67% active. AID 912; also: nearly all actives have a fitted effect of over 50% in size
Prx2 Sm inh = blocks S. mansoni peroxiredoxin 2 enzymatic activity. Potency, µM. 65,000 tested, 0.07% active. S. mansoni Prx2 activity coupled to TGR/GSH (TGR is thioredoxin glutathione reductase), NADPH fluorescence loss, qHTS. AID 448
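Coupled assay in which S. mansoni TGR passes NADPH reducing equivalents via glutathione to Prx2, which reduces H2O2. Compounds were preincubated 15 min at room temperature with 25 nM TGR/50 nM Prx2 mix. Kinetic NADPH fluorescence loss (ex 365/em 450 nm) was monitored.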
AmpC inh no det = blocks E. coli AmpC beta-lactamase in absence of detergent; P00811; AmpC nitrocefin hydrolysis, absorbance 480 nm, no detergent; Potency, µM (doses to about 28.7 µM); 71,000 tested, 1.8% active
Target sequence (P00811 whole entry, looked up): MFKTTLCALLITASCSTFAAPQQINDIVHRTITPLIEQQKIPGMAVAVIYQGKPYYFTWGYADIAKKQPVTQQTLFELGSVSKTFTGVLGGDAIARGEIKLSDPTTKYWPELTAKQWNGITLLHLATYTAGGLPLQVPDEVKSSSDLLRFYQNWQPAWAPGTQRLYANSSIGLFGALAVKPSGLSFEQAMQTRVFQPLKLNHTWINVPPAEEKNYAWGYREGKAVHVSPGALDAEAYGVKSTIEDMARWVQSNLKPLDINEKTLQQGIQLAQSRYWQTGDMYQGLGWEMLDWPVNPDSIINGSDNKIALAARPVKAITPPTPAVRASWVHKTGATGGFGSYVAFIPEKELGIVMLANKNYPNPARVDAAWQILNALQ
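AmpC in 20 mM phosphate buffer pH 7.0 was preincubated 15 min at room temperature with compounds. Nitrocefin (800 uM stock) was then added and hydrolysis followed at 480 nm every 20 s for 4 min.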
AmpC inh det = AmpC beta-lactamase inhibition, detergent assay | purified AmpC, nitrocefin hydrolysis with detergent | Potency, µM (titrated, usually from 28.7 µM) | 71,000 tested, 0.09% active; active = well fitted curve in the direction sought with a large enough effect; inconclusive = small, poorly fitted or top-dose-only effect
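E. coli AmpC (5.3 nM) in 20 mM phosphate pH 7.0 with 0.01% Triton X-100, preincubated 15 min RT with compound; nitrocefin (2 uL of 800 uM stock) hydrolysis followed by 480 nm absorbance every 20 s over 4 min.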
Numbers stand for hits; . = inactive; ? = inconclusive; / = not tested or not shown; [ ] = another dose, or the depositor's remark. Only some compounds are listed: those with a hit (about 2.6% of all), similar ones and a draw of the others. Unless noted, calls follow the shape of the full dose curve.

SMILES | Anthrax LT inh | Prx2 Sm inh | AmpC inh no det | AmpC inh det
COc1ccc(-c2nnc(SCC(=O)Nc3cccc(Cl)c3)o2)cc1 | . | . | 7.9µM | .
CO[C@]1(NC(=O)Cc2cccs2)C(=O)N2C(C(=O)O)=C(COC(N)=O)CS[C@H]21 | 5µM | . | 5µM | 5µM
CCN(CC)CCOc1ccc(Cc2ccccc2)cc1 | 25µM | . | . | .
COc1ccc(-c2noc(-c3cc(Cl)ccc3Cl)n2)cc1OC | . | . | . | .
CCc1c2c(nc3cccc(SC)c13)COC2 | . | . | . | .
O=C(CC1Oc2ccccc2NC1=O)NCCCN1CCN(C2CCCCC2)CC1 (centres undefined) | . | ? | 4µM[single pt active] | .
COc1cccc(-c2ccc3ncnc(NCCN4CCOCC4)c3c2)c1 | . | . | . | .
O=C(NCCN1CCN(C(=O)Nc2ccccc2)CC1)Nc1ccccc1 | . | . | 4µM[single pt active] | .
Cc1noc(C)c1C(=O)N1CCC[C@@]2(CCN(C(=O)Nc3cccc(F)c3)C2)C1 | ? | . | . | .
Cc1cc(C)c(OCC(=O)Nc2ccccc2N2CCOCC2)c(C)c1 | ? | . | . | .
CCOC(=O)SC1=N/C(=C\c2ccc(N(C)C)cc2)C(=O)S1 | . | . | 16µM | 5µM
N#Cc1ccccc1Cn1c(=O)n(-c2ccc(CC(=O)NCc3ccco3)cc2)c(=O)c2sccc21 | ? | . | 3.98µM[single pt active] | .
Cc1cc(C)n2nc(SCC(=O)Nc3ccc(F)cc3)nc2n1 | . | ? | 4µM[single pt active] | .
COc1cccc(C2c3c(oc4ccccc4c3=O)C(=O)N2CCCN2CCOCC2)c1 (centres undefined) | . | . | 4µM[single pt active] | .
Cc1cc(C(=O)CSc2nnc(-c3cccc(F)c3)n2N)c(C)n1Cc1ccc2c(c1)OCO2 | . | . | 16µM[single pt active] | .
Cc1cnc(CNc2nc(-c3c(C)noc3C)nc3ccccc23)cn1 | . | . | . | .
Cc1cccc(-c2nc(CS(=O)CC(=O)N3CCN(C)CC3)c(C)o2)c1 (centres undefined) | . | . | 3.98µM[single pt active] | .
COc1ccc(OCc2nnc3n2N=C(c2ccc(Br)cc2)CS3)cc1 | ? | . | 4µM[single pt active] | .
CCOc1ccccc1NC1c2ccccc2C(=O)N1c1ccc(C)cn1 (centres undefined) | . | . | . | .
CO[C@@H]1C=CO[C@]2(C)Oc3c(C)c(O)c4c(O)c(c(C=NN5CCN(C)CC5)c(O)c4c3C2=O)NC(=O)C(C)=CC=C[C@H](C)[C@H](O)[C@H](C)[C@H](O)[C@H](C)[C@H](OC(C)=O)[C@H]1C | .[3.58 µM] | . | . | .
CCOC(=O)N1CCC(NC(=O)Cn2nc(Cc3ccncc3)c3ccccc3c2=O)CC1 | . | . | 4µM[single pt active] | .
O=c1oc2cc(N=Cc3ccc4c(c3)OCO4)ccc2c2ccccc12 | .[8 µM] | . | .[5.75 µM] | .[5.75 µM]
CCN1CCN(C(=O)C(NS(=O)(=O)c2ccc3nc(C)sc3c2)C(C)C)CC1 (centres undefined) | . | . | . | .
Cc1ncc(CO)c2cc(S(=O)(=O)c3ccc(F)cc3)c(=O)oc12 | . | 17 | 4µM[single pt active] | .
CC(C)CCN1CCc2nc(COc3ccccc3)c3c(c2C1)COC(C)C3 (centres undefined) | .[8 µM] | / | / | /
SMILES | Anthrax LT inh | Prx2 Sm inh | AmpC inh no det | AmpC inh det
O=C(c1cc(C(F)(F)F)cc(C(F)(F)F)c1)N1CCC[C@@]2(CCN(c3ccncc3)C2)C1 | ? | . | . | .
O=c1[nH]c(SCc2ccccc2Cl)nc2c1cnn2-c1ccccc1 | ? | . | 7.9µM | .
CCOC(=O)c1ccc(OCc2nc(-c3cccs3)no2)cc1 | . | . | . | .
Cc1c(O)ccc(C(=O)COc2ccccc2F)c1O | 10µM | . | . | .
O=C(NCCN1C(=O)C2C3C=CC(C3)C2C1=O)N1CCCCC1 (centres undefined) | . | . | 4µM[single pt active] | .
Cc1ccc(-c2noc(-c3ccccc3Br)n2)cc1 | ? | / | . | .
O=C(Nc1ccc(S(=O)(=O)NCc2ccccc2)cc1)Nc1ccc2c(c1)OCO2 | ? | . | 10µM | .
O=S(=O)(c1ccc(Oc2ccc(S(=O)(=O)N3CCOCC3)cc2)cc1)N1CCOCC1 | . | / | . | .
O=C(Nc1ccc(S(=O)(=O)N2CCc3ccccc32)cc1)c1ccc2c(c1)OCO2 | ? | . | 13µM | .
O=c1cnc2cnc(Oc3ccccc3)nc2n1Cc1cccs1 | . | . | . | .
Oc1ccc(Cl)cc1Cc1cc(Cl)cc(Cc2cc(Cl)ccc2O)c1O | 4µM | . | .[5.75 µM] | .[5.75 µM]
N#Cc1ccc(NC(=O)Nc2ccc(Cl)cc2)cc1 | 4µM | . | ? | .
CCCC/C=C/C(NC(=O)c1ccccc1)c1ccccc1 (centres undefined) | ? | . | . | .

Source: PubChem BioAssay
